The record followed here is ChEMBL document CHEMBL2218924, “A broad activity screen in support of a chemogenomic map for kinase signalling research and drug discovery” (Biochem J, 2013).

One experiment deals with Serine/threonine-protein kinase pim-3 (Homo sapiens) (UniProt Q86V86). The settings on record: at 1 µM.
The term residual activity denotes the signal under treatment as a percentage of the control signal. With `COc1cc2ncnc(Nc3ccc(OCc4ccccc4)cc3)c2cc1OC`, the residual activity stood at 107%.

As to `C[S+]([O-])c1ccc(-c2nc(-c3ccc(F)cc3)c(-c3ccncc3)[nH]2)cc1` (stereo unspecified), the residual activity stood at 107%. The same measure, in the same setting: under `N/C(=N\[N+](=O)[O-])N/N=C\c1ccc(-c2cccc([N+](=O)[O-])c2)o1` stands 88%; under `CC(C)[C@H](CO)Nc1nc(Nc2cccc(Cl)c2)c2ncn(C(C)C)c2n1`, 87%. Same read-out and setting: under `COC(=O)[C@@]1(O)C[C@H]2O[C@]1(C)n1c3ccccc3c3c4c(c5c6ccccc6n2c5c31)C(=O)NC4` stands 31%. On the same count and under the same terms, the same measure for `CC(C)(C)c1cc(C=C(C#N)C#N)cc(Br)c1O`: 105%; for `O=C1NC(=O)c2c1c1c3ccccc3n3c1c1c2c2ccccc2n1C1CCC3O1`: 38%; for `COc1cc(OC)c(/C=C2\C(=O)Nc3ccccc32)c(OC)c1`: 81%.

With `O=[N+]([O-])/C=C/c1ccc2c(c1)OCO2`, the residual activity is 101%.

Take `CCn1cnc2c(Nc3cccc(Cl)c3)nc(N[C@@H]3CCCC[C@@H]3N)nc21`: the residual activity was determined as 57%. On the same count and under the same terms, under `COc1ccc2c(c[n+](C)c3c4cc5c(cc4ccc23)OCO5)c1OC` stands 100%. `O=c1[nH]c2ccccc2n1C1CCN(Cc2ccc(-c3nc4cc5[nH]cnc5cc4nc3-c3ccccc3)cc2)CC1`: the residual activity is 102%. On the same count and under the same terms, the same measure for `O=C1Nc2ccc3ncsc3c2/C1=C/c1c[nH]cn1`: 53%.

The next experiment shares this target. The settings on record: at 10 µM.
As for `COc1cc2ncnc(Nc3ccc(OCc4ccccc4)cc3)c2cc1OC`, the residual activity is 100%. Take `N/C(=N\[N+](=O)[O-])N/N=C\c1ccc(-c2cccc([N+](=O)[O-])c2)o1`: the residual activity turned out to be 87%.

For `CC(C)[C@H](CO)Nc1nc(Nc2cccc(Cl)c2)c2ncn(C(C)C)c2n1`, the residual activity was determined as 89%. As for `COC(=O)[C@@]1(O)C[C@H]2O[C@]1(C)n1c3ccccc3c3c4c(c5c6ccccc6n2c5c31)C(=O)NC4`, the residual activity turned out to be 5%. Still for that read-out and setting: the same measure for `CC(C)(C)c1cc(C=C(C#N)C#N)cc(Br)c1O`: 104%; for `O=C1NC(=O)c2c1c1c3ccccc3n3c1c1c2c2ccccc2n1C1CCC3O1`: 45%. The same measure, in the same setting: the same measure for `COc1cc(OC)c(/C=C2\C(=O)Nc3ccccc32)c(OC)c1`: 86%.

In the case of `O=[N+]([O-])/C=C/c1ccc2c(c1)OCO2`, the residual activity turned out to be 103%. As for `COc1ccc2c(c1)/C(=C/c1cnc[nH]1)C(=O)N2`, the residual activity is 52%. On the same count and under the same terms, under `CCn1cnc2c(Nc3cccc(Cl)c3)nc(N[C@@H]3CCCC[C@@H]3N)nc21` stands 13%; under `COc1ccc2c(c[n+](C)c3c4cc5c(cc4ccc23)OCO5)c1OC`, 95%.

Consider `O=c1[nH]c2ccccc2n1C1CCN(Cc2ccc(-c3nc4cc5[nH]cnc5cc4nc3-c3ccccc3)cc2)CC1`, for which the residual activity was determined as 97%. Consider `O=C1Nc2ccc3ncsc3c2/C1=C/c1c[nH]cn1`, for which the residual activity turned out to be 11%.
